Reference: PubChem BioAssay (NCATS)
Results filed as inconclusive are left out. The source made the active and inactive calls. Calls follow the shape of the dose curve; as a rule, active = well fitted cell-killing curve with a large enough effect; inconclusive = small, poorly fitted or top-dose-only effect, or effect the other way; inactive = no such curve, though single readings can be large or run the other way.

Assay: qHTS of pediatric cancer cell lines to identify multiple opportunities for drug repurposing: Confirmatory screen for RD cells (AID 1347124);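 also: cells exposed to compound for 48 h before viability readout; nearly all actives have a fitted effect of over 65% in size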
Conditions: RD rhabdomyosarcoma cell viability; series mostly up to 45.9 µM
Excerpt: Drug repurposing or repositioning has been offered as a strategy for drug development in oncology programs. This approach has special potential for childhood cancers and other rare or orphan diseases, where the expected return on new drug development has been a disincentive to pharmaceuticals.
In this project we exploit the poly-pharmacology of drugs to discover new indications via phenotypic screening of a panel of 19 well-characterized cell lines derived from solid tumors seen in children and adolescents. The goal is to identify approved drugs with previously unrecognized anticancer properties that has the potential to reveal new mechanisms and biological processes involved in carcinogenesis or drug resistance. We employed a titration-based paradigm (quantitative high-throughput screening or qHTS), where all compounds were tested at multiple concentrations for their effect on cell viability. Concentration-response curves (CRCs) were derived directly from the primary screen, and both potency and efficacy values were used to identify compounds with robust bioactivity profiles. We screened the NIH Chemical Genomics Center (NCGC) Pharmaceutical Collection (NPC) and Mechanism Interrogation Plate (MIPE) small molecule collections of approved and investigational compounds against these cell lines; and measured metabolically active cells after 48 hours of compound treatment as a proxy for cell viability.
Assay Submitter: Nathalia J. Martinez, National Center for Advancing Translational Sciences, National Institutes of Health, Rockville, MD, USA; email: natalia.martinez@nih.gov
[1] Shen, M et al. Quantitative high-throughput phenotypic screening of pediatric cancer cell lines identifies multiple opportunities for drug repurposing. Oncotarget 2017 Dec 19;9(4):4758-4772. PMID 29435139.
The cells were obtained from University of North Carolina (UNC), Pediatric Preclinical Testing Program (PPT), and Coriell Institute (CI).
qHTS cell viability assay:
Cells were assayed in growth media at a density of 500-1,000 cells/well. Five microliters of cells were dispensed into 1,536-well, white, solid-bottom, TC-treated plates (Greiner Bio One) using a multidrop dispenser and incubated at 37 degrees C, 5% CO2, under a humidified atmosphere for 5 hours. Twenty-three nanoliters of compounds and controls (neutral control DMSO or positive control bortezomib at final concentration of 2.3 µM) were subsequently transferred by Kalypsys pintool. For primary screens, the MIPE collection was tested at 11-point dilutions (final concentrations range from 0.78 nM to 46 µM) and the NPC collection at 8-point dilutions (final concentrations range from 0.59 nM to 46 µM). Compounds tested in follow-up screens were assayed at 11-point dilutions. Cells were incubated for 48 hours, followed by addition of 3 µL of CellTiter-Glo (Promega). After a 15 min incubation at room temperature, samples were analyzed for luminescence intensity using a ViewLux High-throughput CCD imager equipped with clear filters.
Potency is read from the fitted curve at half-maximal effect.

**Q.** With `Cc1[nH]c2ccccc2c1CCNCc1ccc(C=CC(=O)NO)cc1` as the compound, how does the Potency read?
**A.** inactive

**Q.** With `Cc1cc(Nc2cc(NC(=O)c3c(Cl)cccc3Cl)ccn2)nc(N)n1` as the compound, how does the Potency read?
**A.** inactive

**Q.** For `CCCCc1nc2cc(C=CC(=O)NO)ccc2n1CCN(CC)CC`, which Potency is on record?
**A.** 2330 nM (active)

**Q.** For `CC(C)[C@H](C(=O)Nc1ccc(C(=O)NO)cc1)c1ccccc1`, which Potency is on record?
**A.** 1650 nM (active)

**Q.** Which Potency does the source give for `CCC1=C[C@@H]2CN(C1)Cc1c([nH]c3ccccc13)[C@@](C(=O)OC)(c1cc3c(cc1OC)N(C)[C@@H]1[C@@](O)(C(=O)OC)[C@H](OC(C)=O)[C@]4(CC)C=CCN5CC[C@]31[C@@H]54)C2` here?
**A.** 369 nM (active)

**Q.** With `C=CCn1c(=O)c2cnc(Nc3ccc(N4CCN(C)CC4)cc3)nc2n1-c1cccc(C(C)(C)O)n1` as the compound, how does the Potency read?
**A.** 737 nM (active)

**Q.** For `CC(C)(C)c1cc(C(C)(C)C)c(NC(=O)c2c[nH]c3ccccc3c2=O)cc1O`, which Potency is on record?
**A.** 29300 nM (active)

**Q.** For `COCCn1c2c([n+](Cc3cnccn3)c1C)C(=O)c1ccccc1C2=O`, which Potency is on record?
**A.** 26.1 nM (active)

**Q.** With `O=C(Nc1ncc(-c2cc(C(F)F)nn2-c2c(Cl)cccc2Cl)s1)C1CC1` as the compound, how does the Potency read?
**A.** 827 nM (active)

**Q.** For `COc1ccc(-n2nc(C(N)=O)c3c2C(=O)N(c2ccc(N4CCCCC4=O)cc2)CC3)cc1`, which Potency is on record?
**A.** 1310 nM (active)

**Q.** For `O=c1[nH]nc(Sc2ncc([N+](=O)[O-])s2)n1-c1ccc2c(c1)OCCO2`, which Potency is on record?
**A.** 9270 nM (active)

**Q.** For `Nc1cc(C(F)(F)F)c(-c2cc(N3CCOCC3)nc(N3CCOCC3)n2)cn1`, which Potency is on record?
**A.** 5850 nM (active)

**Q.** With `CC[C@@H]1C(=O)N(C)c2cnc(Nc3ccc(C(=O)NC4CCC(N5CCN(CC6CC6)CC5)CC4)cc3OC)nc2N1C(C)C` (stereo not given in full) as the compound, how does the Potency read?
**A.** inactive

**Q.** For `CC(NCc1ccc2c(c1)nc(NC(=O)c1ccc(-c3cn[nH]c3)s1)n2CC(C)(C)O)C(C)(C)C` (stereo not given), which Potency is on record?
**A.** 928 nM (active)

**Q.** For `C=CC(=O)Nc1cc2c(Nc3ccc(F)c(Cl)c3)ncnc2cc1C#CC(C)(C)N1CCN(C)CC1`, which Potency is on record?
**A.** 6030 nM (active)

**Q.** With `Cc1ccc(C(=O)Nc2cccc(C(F)(F)F)c2)cc1-c1ccc2nc(NCCN3CCOCC3)ncc2c1` as the compound, how does the Potency read?
**A.** 7370 nM (active)

**Q.** For `COc1cc2nccc(Oc3ccc(NC(=O)C4(C(=O)Nc5ccc(F)cc5)CC4)cc3)c2cc1OC`, which Potency is on record?
**A.** inactive

**Q.** Which Potency does the source give for `Nc1ccccc1NC(=O)c1ccc(CNC(=O)OCc2cccnc2)cc1` here?
**A.** 13500 nM (active)

**Q.** For `CC(=O)OCC(=O)[C@@]1(O)[C@H](C)C[C@H]2[C@@H]3C=C(C)C4=Cc5c(cnn5-c5ccccc5)C[C@]4(C)[C@@H]3[C@@H](O)C[C@@]21C`, which Potency is on record?
**A.** 9270 nM (active)

**Q.** Which Potency does the source give for `Nc1ccccc1NC(=O)c1ccc(CNc2nccc(-c3cccnc3)n2)cc1` here?
**A.** 1650 nM (active)

**Q.** Which Potency does the source give for `CC1(C)OC2=C(C(=O)c3ccccc3C2=O)[C@H](NCc2ccccc2)[C@H]1O` here?
**A.** 8270 nM (active)

**Q.** For `CC(C)(C)NC(=O)[C@H]1CN(Cc2cccnc2)CCN1C[C@@H](O)C[C@@H](Cc1ccccc1)C(=O)N[C@H]1c2ccccc2C[C@H]1O`, which Potency is on record?
**A.** inactive

**Q.** With `CC(C)c1cc(C(=O)N2Cc3ccc(CN4CCN(C)CC4)cc3C2)c(O)cc1O` as the compound, how does the Potency read?
**A.** 522 nM (active)

**Q.** For `COc1cc2c(Oc3ccc(-c4cnc(Nc5ccc(F)cc5)n(C)c4=O)cc3F)ccnc2cc1OCCCN1CCOCC1`, which Potency is on record?
**A.** 11700 nM (active)

**Q.** Which Potency does the source give for `Cc1nc(N)ncc1-c1nc(N2CCOCC2)c2sc(C(C)(C)O)cc2n1` here?
**A.** 1170 nM (active)

**Q.** For `CC1(C)O[C@@H]2C[C@@H]3[C@H]4C[C@@H](F)C5=CC(=O)C=C[C@]5(C)[C@@]4(F)[C@@H](O)C[C@]3(C)[C@]2(C(=O)CO)O1`, which Potency is on record?
**A.** 8270 nM (active)

**Q.** Which Potency does the source give for `CN(C)CC(C)(C)CNc1nn2c(-c3ccccc3)nnc2cc1C1CCC1` here?
**A.** inactive

**Q.** Which Potency does the source give for `CCNC(=O)Nc1ccc2ncc(Nc3ccc(C)cc3)nc2n1` here?
**A.** inactive

**Q.** With `COC(=O)Nc1nc2ccc(C(=O)c3ccc(F)cc3)cc2[nH]1` as the compound, how does the Potency read?
**A.** 2930 nM (active)

**Q.** With `COc1cccc2nc(-c3cccs3)nc(NN3C(=O)C=C(C)C3=O)c12` as the compound, how does the Potency read?
**A.** 5220 nM (active)

**Q.** With `CNC(=O)c1ccc(N2C(=S)N(c3cnc(C#N)c(C(F)(F)F)c3)C(=O)C23CCC3)cc1F` as the compound, how does the Potency read?
**A.** inactive

**Q.** With `CNC(=O)c1ccccc1Nc1nc(Nc2ccc(N3CCOCC3)cc2OC)ncc1Cl` as the compound, how does the Potency read?
**A.** 827 nM (active)

**Q.** For `Cc1cnc(-c2cnc(NCCNc3ccc(C#N)cn3)nc2-c2ccc(Cl)cc2Cl)[nH]1`, which Potency is on record?
**A.** inactive

**Q.** Which Potency does the source give for `Cc1nc(Nc2n[nH]c3c2CN(C(=O)N[C@H](CN(C)C)c2ccccc2)C3(C)C)c2sccc2n1` here?
**A.** inactive

**Q.** For `CCN1CCN(Cc2ccc(-c3cc4c(N[C@H](C)c5ccccc5)ncnc4[nH]3)cc2)CC1`, which Potency is on record?
**A.** 21400 nM (active)

**Q.** For `CC(C)(C)c1cnc(CSc2cnc(NC(=O)C3CCNCC3)s2)o1`, which Potency is on record?
**A.** 585 nM (active)

**Q.** With `Cc1ccc(-c2ncn(-c3ccc(Nc4nccc(-c5cccc(N6CCOCC6)c5)n4)cc3)n2)cn1` as the compound, how does the Potency read?
**A.** 240 nM (active)

**Q.** For `COc1ccc(C=Cc2cc(OC)c(OC)c(OC)c2)cc1O`, which Potency is on record?
**A.** 11.7 nM (active)

**Q.** For `COc1ccc(OC)c(-c2nnc3ccc(-c4ccc(OC)c(O[C@@H]5CCOC5)c4)nn23)c1`, which Potency is on record?
**A.** 11700 nM (active)

**Q.** Which Potency does the source give for `O=C(C=Cc1cccnc1)NCCCCC1CCN(C(=O)c2ccccc2)CC1` here?
**A.** inactive
